According to PubChem BioAssay (Tox21):
Inconclusive results are not listed. Where a call stands in place of a potency, no number is given. Unmarked numbers belong to inactive results. Calls of active or inactive are those of the source. Calls follow the shape of the dose curve; as a rule, active = well fitted curve in the direction sought with a large enough effect in the repeat runs; inconclusive = weak or mixed curves; inactive = no such curve, though single readings can be large; an effect the other way counts as inactive or inconclusive.

test: qHTS assay to identify small molecule antagonists of the retinoic acid receptor (RAR) signaling pathway (AID 1159552; also: nearly all actives have a fitted effect of over 50% in size); conditions: C3RL4 RARE luciferase reporter, retinol-stimulated, 6 h; series mostly up to 92.4 µM
Procedure, shortened: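 Using a RARE-driven luciferase construct in C3RL4 cells, retinol at 1 uM final provided the agonist stimulus while compounds were co-applied. After 6 hours at 37 C, luminescence was recorded to flag inhibitors of retinol signaling.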

Structure (SMILES)	outcome	activity, negative = inhibition
ONc1ccccc1	inactive	
CC(C)OC(=O)CCC(=O)OC(C)C	inactive	
CC(C)(CO)C(O)C(=O)NCCCO (centres undefined)	inactive	
Cn1c(=O)c2[nH]c(Br)nc2n(C)c1=O	inactive	
COC(=O)CCCCC(=O)O	inactive	
N[C@@H](Cc1ccc(O)cc1)C(=O)O		7.5% [at 8.39 µM]
COc1ccc(CCO)cc1	inactive	
C[C@@H](O)C(=O)O	inactive	
CCCc1ccc(O)cc1	inactive	
CC1(C)Oc2ccc(C#N)cc2[C@@H](N2CCCC2=O)[C@@H]1O	inactive	
CCC/C=C(\C=O)CC	inactive	
CC(C)=CCC/C(C)=C/COC=O	inactive	
O=C(CCCCC(=O)Nc1c(I)cc(I)c(C(=O)O)c1I)Nc1c(I)cc(I)c(C(=O)O)c1I	inactive	
COP(=O)(O)OP(=O)(O)OC	inactive	
O=C(O)CCCCCC(=O)O	inactive	
COS(=O)(=O)O	inactive	
C[C@]12CCC(=O)C=C1CC[C@H]1[C@@H]3CC[C@](O)(C(=O)CO)[C@@]3(C)C[C@H](O)[C@@]12F	inactive	
CCCCCCCCCOC(=O)CCCCC(=O)OCCCCCCC	inactive	
O=C1NC(c2ccccc2)(c2ccccc2)C(=O)N1COP(=O)(O)O	inactive	

Structure (SMILES)	outcome	activity, negative = inhibition
[O-][n+]1cccc(/C(Cl)=N/OC[C@@H](O)CN2CCCCC2)c1	inactive	
CC(C)NC(=O)c1ccc(C=O)cc1	inactive	
O=C1c2ccccc2C(=O)c2cc(Cl)ccc21		30% [at 8.39 µM]
CCc1occc(=O)c1O	inactive	
CC(C)[C@H]1CC[C@H](C)C[C@@H]1O	inactive	
Cc1ncc([N+](=O)[O-])n1CC(C)O (centres undefined)	inactive	
CC(=O)CCc1ccc(OC(C)=O)cc1	inactive	
CC(C)OC(=O)OCOP(=O)(CO[C@H](C)Cn1cnc2c(N)ncnc21)OCOC(=O)OC(C)C	inactive	
CC12CCC(C1)C(C)(C)C2O (centres undefined)	inactive	
CCN(CC)CCN	inactive	
CO[Si](CCCn1c(=O)n(CCC[Si](OC)(OC)OC)c(=O)n(CCC[Si](OC)(OC)OC)c1=O)(OC)OC	inactive	
CC(=O)CC(=O)OC(C)(C)C	inactive	
OCC1CCC(CO)CC1 (centres undefined)	inactive	
OCC1(CO)COCOC1	inactive	
CCC(C(=O)OCCN1CCOC(c2ccccc2)C1C)c1ccccc1 (centres undefined)	inactive	
COc1cc(OC)nc(O[C@H](C(=O)O)C(OC)(c2ccccc2)c2ccccc2)n1	inactive	
CCOC(CN1CCN(CC(C)C(=O)c2ccccc2)CC1)c1ccccc1 (centres undefined)		1.21% [at 19 µM]
C=CCSSCCC	inactive	

test: qHTS assay to identify small molecule agonists of the retinoic acid receptor (RAR) signaling pathway (AID 1159553); conditions: C3RL4 RARE luciferase reporter, agonist, 6 h; series mostly up to 73.3 µM; also: potency is read from the fitted curve at half-maximal effect
Procedure, shortened: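 Compounds dissolved in DMSO were pinned onto C3RL4 cells seeded the previous day, and plates were held 6 hr at 37 C. RARE-driven luciferase output was then read by luminescence.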

Structure (SMILES)	Potency	activation
ONc1ccccc1	24.1 µM (active)	
CC(C)OC(=O)CCC(=O)OC(C)C	inactive	
CC(C)(CO)C(O)C(=O)NCCCO (centres undefined)	inactive	
Cn1c(=O)c2[nH]c(Br)nc2n(C)c1=O	inactive	
COC(=O)CCCCC(=O)O	inactive	
N[C@@H](Cc1ccc(O)cc1)C(=O)O		0.0879% [at 8.36 µM]
COc1ccc(CCO)cc1	inactive	
C[C@@H](O)C(=O)O	inactive	
CCCc1ccc(O)cc1	inactive	
CC1(C)Oc2ccc(C#N)cc2[C@@H](N2CCCC2=O)[C@@H]1O	inactive	
CCC/C=C(\C=O)CC	inactive	
CC(C)=CCC/C(C)=C/COC=O	inactive	
O=C(CCCCC(=O)Nc1c(I)cc(I)c(C(=O)O)c1I)Nc1c(I)cc(I)c(C(=O)O)c1I	inactive	
COP(=O)(O)OP(=O)(O)OC	inactive	
O=C(O)CCCCCC(=O)O	inactive	
COS(=O)(=O)O	inactive	
C[C@]12CCC(=O)C=C1CC[C@H]1[C@@H]3CC[C@](O)(C(=O)CO)[C@@]3(C)C[C@H](O)[C@@]12F	inactive	
CCCCCCCCCOC(=O)CCCCC(=O)OCCCCCCC	inactive	
O=C1NC(c2ccccc2)(c2ccccc2)C(=O)N1COP(=O)(O)O	inactive	

Structure (SMILES)	Potency	activation
[O-][n+]1cccc(/C(Cl)=N/OC[C@@H](O)CN2CCCCC2)c1	inactive	
CC(C)NC(=O)c1ccc(C=O)cc1	26.6 µM (active)	
O=C1c2ccccc2C(=O)c2cc(Cl)ccc21		2.57% [at 8.36 µM]
CCc1occc(=O)c1O	inactive	
CC(C)[C@H]1CC[C@H](C)C[C@@H]1O	inactive	
Cc1ncc([N+](=O)[O-])n1CC(C)O (centres undefined)	inactive	
CC(=O)CCc1ccc(OC(C)=O)cc1	inactive	
CC(C)OC(=O)OCOP(=O)(CO[C@H](C)Cn1cnc2c(N)ncnc21)OCOC(=O)OC(C)C	inactive	
CC12CCC(C1)C(C)(C)C2O (centres undefined)	inactive	
CCN(CC)CCN	inactive	
CO[Si](CCCn1c(=O)n(CCC[Si](OC)(OC)OC)c(=O)n(CCC[Si](OC)(OC)OC)c1=O)(OC)OC	inactive	
CC(=O)CC(=O)OC(C)(C)C	inactive	
OCC1CCC(CO)CC1 (centres undefined)	inactive	
OCC1(CO)COCOC1	inactive	
CCC(C(=O)OCCN1CCOC(c2ccccc2)C1C)c1ccccc1 (centres undefined)	inactive	
COc1cc(OC)nc(O[C@H](C(=O)O)C(OC)(c2ccccc2)c2ccccc2)n1	inactive	
CCOC(CN1CCN(CC(C)C(=O)c2ccccc2)CC1)c1ccccc1 (centres undefined)	inactive	
C=CCSSCCC	inactive	
